Results reported in PubChem BioAssay (NCATS).
“And” between values parts separate entries of the source, which are not always exact repeats. Equal entries are not always repeated. Inconclusive results are not listed. The source holds several records for some structures; these can differ, active in one and inactive in another. The source made the active and inactive calls. Calls come from the whole dose curve; as a rule, active = well fitted inhibition curve with a large enough effect; inconclusive = small, poorly fitted or top-dose-only effect; inactive = flat fitted curve, though single readings scatter.

Assays:
CRL-7250 [1] = assay: Cytotoxic Profiling of Annotated Libraries Using Quantitative High-Throughput Screening (AID 1296008); conditions: Five cell lines viability, CellTiter-Glo ATP luminescence, 48-72 h; max response: stronger effect = lower value; for max response: % is set by controls: 0 for no effect and ±100 for the full control effect
Method in brief: (§1)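 Compounds were pin-transferred onto cells and incubated 48 or 72 hr at 37 degree Celsius, 95% humidity. CellTiter-Glo was added, plates sat 10 min at room temperature, then ATP-coupled luminescence was imaged as the viability read-out.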

HEK293 = assay: as above; conditions: Five cell lines viability, CellTiter-Glo ATP luminescence, 48-72 h; max response: stronger effect = lower value
Method in brief: as §1

HaCat [2] = assay: as above; conditions: Five cell lines viability, CellTiter-Glo ATP luminescence, 48-72 h; max response: stronger effect = lower value
Method in brief: as §1

KB-3-1 = assay: as above; conditions: Five cell lines viability, CellTiter-Glo ATP luminescence, 48-72 h; max response: stronger effect = lower value
Method in brief: as §1

NIH3T3 = assay: as above; conditions: Five cell lines viability, CellTiter-Glo ATP luminescence, 48-72 h; max response: stronger effect = lower value
Method in brief: as §1

HACAT [3] = assay: qHTS assay to identify novel small-molecules to repurpose for Merkel cell carcinoma treatment (AID 1296009); conditions: MCC and control cell lines, CellTiter-Glo viability, 72 h; at 44.8 µM (top of the series) unless noted
Method in brief: (§2)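 Viability readout: ATP luminescence (CellTiter-Glo) after 72 hr drug exposure at 37 degree celsius. Dose-response format was 8 points for NPC and 11 points for MIPE; data normalized to in-plate controls.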

HEK293T = assay: as above; conditions: MCC and control cell lines, CellTiter-Glo viability, 72 h; at 44.8 µM (top of the series)
Method in brief: as §2

MCC-13 = assay: as above; conditions: MCC and control cell lines, CellTiter-Glo viability, 72 h; series mostly up to 46 µM
Method in brief: as §2

MCC-26 = assay: as above; conditions: MCC and control cell lines, CellTiter-Glo viability, 72 h; series mostly up to 46 µM
Method in brief: as §2

MKL-1 = assay: as above; conditions: MCC and control cell lines, CellTiter-Glo viability, 72 h; series mostly up to 46 µM
Method in brief: as §2

MKL-2 = assay: as above; conditions: MCC and control cell lines, CellTiter-Glo viability, 72 h; series mostly up to 46 µM
Method in brief: as §2

PC15 = assay: qHTS profiling for inhibitors of Plasmodium falciparum proliferation (AID 504749); conditions: P. falciparum in erythrocytes, SYBR Green DNA, 72 h; series mostly up to 28.7 µM
Method in brief: (§3)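 Quantitative HTS: compounds pinned into medium, infected erythrocytes added (0.3% parasitemia, 2.5% hematocrit), 72 h culture at 37 C under 5% CO2. Saponin/Triton lysis with SYBR Green I, overnight RT, then fluorescence read.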

PC26 = assay: as above; conditions: P. falciparum in erythrocytes, SYBR Green DNA, 72 h; series mostly up to 28.7 µM
Method in brief: as §3

PC49 = assay: as above; conditions: P. falciparum in erythrocytes, SYBR Green DNA, 72 h; series mostly up to 28.7 µM
Method in brief: as §3

SC27B = assay: as above; conditions: P. falciparum in erythrocytes, SYBR Green DNA, 72 h; series mostly up to 28.7 µM
Method in brief: as §3

TAB109 = assay: as above; conditions: P. falciparum in erythrocytes, SYBR Green DNA, 72 h; series mostly up to 28.7 µM
Method in brief: as §3

TAB113 = assay: as above; conditions: P. falciparum in erythrocytes, SYBR Green DNA, 72 h; series mostly up to 28.7 µM
Method in brief: as §3

TAB165 = assay: as above; conditions: P. falciparum in erythrocytes, SYBR Green DNA, 72 h; series mostly up to 28.7 µM
Method in brief: as §3

W2 = assay: as above; conditions: P. falciparum in erythrocytes, SYBR Green DNA, 72 h; series mostly up to 28.7 µM
Method in brief: as §3

CRL-7250 [4] = assay: qHTS assay to identify novel small-molecules to repurpose for Merkel cell carcinoma treatment (AID 1296009); conditions: MCC and control cell lines, CellTiter-Glo viability, 72 h; series mostly up to 44.8 µM
Method in brief: as §2
Note: nearly all actives have a fitted effect of over 60% in size.
Potency is the fitted concentration of half-maximal effect.

N[C@@H](Cc1ccc(Oc2cc(I)c(O)c(I)c2)c(I)c1)C(=O)O
inactive: max response (CRL-7250 [1]) -1.97% | outcome (HEK293) | outcome (HaCat [2]) | max response (KB-3-1) 6.84% | max response (NIH3T3) -1.92% | outcome (HACAT [3]) | outcome (HEK293T) | Potency (MCC-13) | Potency (MCC-26) | Potency (MKL-1) | Potency (MKL-2)

CCN(C(C)=O)c1cccc(-c2ccnc3c(C#N)cnn23)c1
inactive: Potency (PC15) | Potency (PC26) | Potency (PC49) | Potency (SC27B) | Potency (TAB109) | Potency (TAB113) | Potency (TAB165) | Potency (W2) | max response (CRL-7250 [1]) -2.01% | outcome (HEK293) | outcome (HaCat [2]) | max response (KB-3-1) 1.34% | outcome (NIH3T3) | outcome (HACAT [3]) | outcome (HEK293T) | Potency (MCC-13) | Potency (MCC-26) | Potency (MKL-1) | Potency (MKL-2)

CN(C)CCN(C)CCc1ccc(Cl)c(Cl)c1
inactive: outcome (CRL-7250 [1]) | max response (HEK293) 0.598% | max response (HaCat [2]) -22.4% | max response (KB-3-1) 0.794% | max response (NIH3T3) -6.27% | outcome (CRL-7250 [4]) | Potency (MCC-13) | Potency (MCC-26) | Potency (MKL-1) | Potency (MKL-2)

COC[C@H]1OC(=O)c2coc3c2[C@@]1(C)C1=C(C3=O)C2CCC(=O)[C@@]2(C)C[C@H]1OC(C)=O (stereo partly drawn)
inactive: max response (CRL-7250 [1]) -6.6% | max response (HEK293) -95.7% and 0.842% | max response (HaCat [2]) -21.4% | outcome (HaCat [2]) | max response (KB-3-1) -5.47% | outcome (KB-3-1) | outcome (HACAT [3]) | Potency (MCC-13)
active: Potency (MKL-1) 11.8 µM | Potency (MKL-2) 7.43 µM

Oc1cccc2cccnc12
inactive: Potency (PC15) | Potency (PC26) | Potency (PC49) | Potency (SC27B) | Potency (TAB109) | Potency (TAB113) | Potency (TAB165) | Potency (W2) | max response (CRL-7250 [1]) 3.76% | max response (HEK293) -0.236% | max response (HaCat [2]) 4.28% | max response (KB-3-1) 22% and 11.8% and -4.11% | max response (NIH3T3) 4.09% | Potency (MCC-13)
12.2 µM (active) and inactive: Potency (MKL-1)
21.7 µM (active) and inactive: Potency (MCC-26)
4.86 µM (active) and inactive: Potency (MKL-2)
active: Potency (HEK293) 13.7 µM | Potency (NIH3T3) 19.3 µM

CC(C)(C)NCC(O)c1cc(Cl)c(N)c(Cl)c1 (stereo not drawn)
active: Potency (W2) 6.75 µM
inactive: outcome (CRL-7250 [1]) | max response (HEK293) -10.9% | max response (HaCat [2]) -3.36% | max response (KB-3-1) -14.9% | outcome (NIH3T3) | outcome (CRL-7250 [4]) | Potency (MCC-13) | Potency (MKL-1) | Potency (MKL-2)

COc1ccc(C(CN(C)C)C2(O)CCCCC2)cc1 (stereo not drawn)
active: Potency (W2) 1.9 µM
inactive: Potency (PC15) | Potency (PC49) | Potency (SC27B) | Potency (TAB109) | Potency (TAB113) | Potency (TAB165) | max response (CRL-7250 [1]) -3.43% and 1.19% | max response (HEK293) 1.04% | outcome (HEK293) | max response (HaCat [2]) 1.09% and -4.23% | max response (KB-3-1) 2.29% and -2.64% | max response (NIH3T3) 2.42% | outcome (NIH3T3) | outcome (HEK293T) | Potency (MCC-13) | Potency (MCC-26) | Potency (MKL-1) | Potency (MKL-2)
